The values that follow come from PubChem BioAssay.

Calls of active or inactive are those of the source.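 How the source made its calls: active means RAM network inhibition above 8.4% in each of two replicates, 3 SD over the compound average; inconclusive means above 8.4% inhibition in only one replicate; inactive means 8.4% inhibition or less in each replicate.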

The nature of this assay: RAM signaling pathway blockade in yeast – S. cerevisiae, Pdr1DBD-CYC8 efflux-inhibited sensitized strain, primary screen (AID 1298).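 Further: 0% = DMSO untreated cells without growth and 100% = 10 µM 1-NA-PP1 full growth; higher means more yeast growth rescued from 5-FOA killing.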 The settings on record: S. cerevisiae cbk1-as DSE1-URA3 strain, 5-FOA growth OD615, 2 d; at 50 µM; hits give high values.
As to `Cc1noc(C)c1S(=O)(=O)N1CCC(C(=O)N2CCC(N3CCCCC3)CC2)CC1`, the RAM network inhibition was -0.93% (inactive).
`COc1ccc(CNc2nc3c(c(=O)[nH]c(=O)n3C)n2Cc2ccccc2C)cc1`: the RAM network inhibition was 2.1% (inactive).
To `Cc1ccc(-c2nc(-c3ccccc3)no2)c(Cl)c1` belongs 3.45% (inactive); to `Cc1nnc(Sc2nc3c(c(=O)[nH]c(=O)n3C)n2Cc2ccccc2Cl)s1`, 2.84% (inactive).
Regarding `COc1ccc(N2C(=O)CC(c3ccc(OC(C)C)cc3)C2=O)cc1` (centres undefined), the RAM network inhibition is 3.45% (inactive).
With `Cc1ccc(-n2nnc3c(=O)n(CC(=O)OCc4ccccc4)cnc32)cc1`, the RAM network inhibition was 6.18% (inactive).
As for `Cc1cc(Oc2ccccc2)nc2ccc(O)cc12`, the RAM network inhibition is -0.04% (inactive).
Regarding `Cc1ccc(C(=O)N2CCN(c3ccccc3)CC2)cc1C`, the RAM network inhibition is 2.03% (inactive).
`CC(=O)N1CCN(CCN=CC2=C(O)CC(c3cccs3)CC2=O)CC1` (centres undefined): the RAM network inhibition was -0.41% (inactive).
Take `Cc1cc(C)cc(OCCCCCNCCO)c1`: the RAM network inhibition is 2.47% (inactive).
In the case of `Cc1ccnc(SCCn2c(N3CCC(C)CC3)nc3c2c(=O)[nH]c(=O)n3C)n1`, the RAM network inhibition is -1.36% (inactive).
As to `CN(CCCNC(=O)C1CCC(=O)N1Cc1ccc(F)cc1)c1ccccc1` (centres undefined), the RAM network inhibition was 0.72% (inactive).
With `COC(=O)Nc1c(C(=O)OC)cc(OC)c(OC)c1OC`, the RAM network inhibition was 4.86% (inactive).
With `CCCn1c(C(C)NC(C)=O)nc2ccccc21` (centres undefined), the RAM network inhibition is 1.25% (inactive).
To `CCC1CCCCN1Cc1ccc(OC)c(OC)c1` (centres undefined) belongs -1.61% (inactive); to `CCOC(=O)N1CCN(CC(=O)Nc2ccc(C)cc2)CC1`, -0.15% (inactive).
For the compound `Cc1cccc(Cn2c(SCCN3CCOCC3)nc3c2c(=O)n(C)c(=O)n3C)c1`, the RAM network inhibition is 5.93% (inactive).
To `COc1cccc(C(c2sc3ncnn3c2O)N2CCN(C(=O)c3ccco3)CC2)c1` (centres undefined) belongs 2.1% (inactive); to `CCN1CCN(C(=O)C2CCN(Cc3nc(-c4ccc(Cl)cc4)oc3C)CC2)CC1`, 2.86% (inactive); to `CCOC(=O)CC1C(=O)NCCN1Cc1cccc(OC)c1` (centres undefined), 1.79% (inactive).
Take `COc1cccc(-c2nc3cc(C)ccc3o2)c1`: the RAM network inhibition is 4.09% (inactive).
The value for `COCCSc1nc2c(c(=O)[nH]c(=O)n2C)n1CCC(C)C` was 2.8% (inactive); that for `O=C(CCCN1C(=O)CSc2ncccc21)N1CCN(Cc2ccccc2)CC1` was 2.55% (inactive).
The value for `Cc1cc(C)n(C(=O)CCN2C(=O)c3ccccc3C2=O)n1` was -0.15% (inactive); that for `CCCC(=O)c1ccc(N2CCCCCC2)c(F)c1` was 1.5% (inactive); that for `O=C(Nc1c(C(=O)O)oc2ccc(Br)cc12)c1ccccc1` was -2.35% (inactive).
To `CCC(=O)Nc1sc2c(c1C(N)=O)CCN(C(C)=O)C2` belongs 3.29% (inactive); to `CS(=O)(=O)c1ccc(N)cc1`, 1.16% (inactive); to `O=C1CC(c2cccnc2)c2cc3c(cc2N1)OCCO3` (centres undefined), 2.43% (inactive).
For `COCCNC(=O)Cn1ncc2ccsc2c1=O`, the RAM network inhibition is 4.98% (inactive).
As for `COc1cc(NC(=O)C2CCCN2S(=O)(=O)c2ccc3c(c2)CCC(=O)N3)cc(OC)c1` (centres undefined), the RAM network inhibition is 1.33% (inactive).
On to `CC(C)n1c(SCc2ccccc2F)nc2c1c(=O)n(C)c(=O)n2C`, for which the RAM network inhibition is 5.87% (inactive).
Turning to `CCOC(=O)c1c(C)oc2ccc(OC(=O)N3CCOCC3)cc12`, the RAM network inhibition was 0.98% (inactive).
For `CCOC(=O)/C(C#N)=C1/C=Nc2ccccc2N1`, the RAM network inhibition is 0.25% (inactive).
As for `CNS(=O)(=O)c1ccc(Oc2ccc(S(=O)(=O)NC)cc2)cc1`, the RAM network inhibition is 3.27% (inactive).
On to `O=C(O)CN1C(=O)C2C3C=CC(C3)C2C1=O` (centres undefined), for which the RAM network inhibition was 2.2% (inactive).
Regarding `Cc1cc(C)c(NC(=O)c2ccc(S(=O)(=O)N3CCOCC3)cc2)c(C)c1`, the RAM network inhibition is 0.69% (inactive).
Turning to `CC1=C(C(=O)N2CCOCC2)C(c2cccs2)NC(=O)N1` (centres undefined), the RAM network inhibition was 3.01% (inactive).
Turning to `Cc1ccc(OCC(=O)NCc2ccccn2)c(Br)c1`, the RAM network inhibition was 0.01% (inactive).
